Holding throughout (assay): SELEX-seq (CSI, HT-SELEX, round 3); SELEX-seq: 1x PBS (10 mM phosphate, 137 mM NaCl, 2.7 mM KCl) pH 7.6, 2.5 mM DTT, 50 ng/ul poly dI-dC, 0.1% BSA, 50 nM biotinylated bZIP (1:3 with partner for heterodimers), 100 nM library, room temperature, 1 h, 3 rounds; high values mean tight binding
Holding throughout (details): protein: recombinant;recombinant; copies: 1;1; dsDNA, one strand shown

The target of assay [1] is FOS;NFE2L1 (Homo sapiens;Homo sapiens, UniProt P01100;Q14494 128-201;609-725, |).
In assay [2] the target is FOS;MAFB (Homo sapiens;Homo sapiens, UniProt P01100;Q9Y5Q3 128-201;212-305, |).
Assay [3] concerns the target FOS;BATF2 (Homo sapiens;Homo sapiens, UniProt P01100;Q8N1L9 128-201;8-85, |).
Assay [4] concerns the target FOS;CREB3 (Homo sapiens;Homo sapiens, UniProt P01100;O43889 128-201;141-221, |).
The target in assay [5] is FOS;CREB3L3 (Homo sapiens;Homo sapiens, UniProt P01100;Q68CJ9 128-201;234-311, |).
The target of assay [6] is T1, ATF5;CEBPE (Homo sapiens;Homo sapiens, UniProt Q9Y2D1;Q15744 199-275;195-267, |).
T1 sequence 1: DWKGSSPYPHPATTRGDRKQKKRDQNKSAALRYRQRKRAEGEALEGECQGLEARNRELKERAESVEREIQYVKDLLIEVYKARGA
T1 sequence 2: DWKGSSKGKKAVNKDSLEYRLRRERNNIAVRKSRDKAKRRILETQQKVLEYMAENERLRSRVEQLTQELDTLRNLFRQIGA

Assay [7] addresses T2, ATF5;JUNB (Homo sapiens;Homo sapiens, UniProt Q9Y2D1;P17275 199-275;259-332, |).
T2 sequence 1: T1 sequence 1
T2 sequence 2: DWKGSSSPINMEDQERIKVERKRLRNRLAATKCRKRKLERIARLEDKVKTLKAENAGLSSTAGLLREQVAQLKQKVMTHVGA

Assay [8] has as its target T3, ATF5;BATF (Homo sapiens;Homo sapiens, UniProt Q9Y2D1;Q16520 199-275;17-90, |).
T3 sequence 1: T1 sequence 1
T3 sequence 2: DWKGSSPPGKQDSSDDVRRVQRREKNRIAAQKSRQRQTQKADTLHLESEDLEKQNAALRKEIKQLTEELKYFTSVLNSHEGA

The target in assay [9] is ATF5;FOS (Homo sapiens;Homo sapiens, UniProt Q9Y2D1;P01100 199-275;128-201, |).
Assay [10] has as its target T4, ATF5;BATF2 (Homo sapiens;Homo sapiens, UniProt Q9Y2D1;Q8N1L9 199-275;8-85, |).
T4 sequence 1: T1 sequence 1
T4 sequence 2: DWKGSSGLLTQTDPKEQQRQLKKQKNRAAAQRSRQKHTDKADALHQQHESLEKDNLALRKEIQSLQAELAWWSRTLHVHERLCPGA

The target in assay [11] is T5, NFE2;NFE2 (Homo sapiens;Homo sapiens, UniProt Q16621;Q16621 221-337;221-337, |).
T5 sequence 1: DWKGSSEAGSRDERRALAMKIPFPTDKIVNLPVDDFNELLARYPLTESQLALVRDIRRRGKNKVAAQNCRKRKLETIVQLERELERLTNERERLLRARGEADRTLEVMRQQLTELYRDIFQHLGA
T5 sequence 2: T5 sequence 1

For assay [12], the target named is NFE2;MAFG (Homo sapiens;Homo sapiens, UniProt Q16621;O15525 221-337;25-124, |).
For assay [13], the target named is NFE2L1;MAFG (Homo sapiens;Homo sapiens, UniProt Q14494;O15525 609-725;25-124, |).
Assay [14] addresses T6, HLF;HLF (Homo sapiens;Homo sapiens, UniProt Q16534;Q16534 216-293;216-293, |).
T6 sequence 1: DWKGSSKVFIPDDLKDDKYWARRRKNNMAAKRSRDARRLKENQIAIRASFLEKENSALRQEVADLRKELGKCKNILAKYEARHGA
T6 sequence 2: T6 sequence 1

Assay [15] deals with T7, NFIL3;NFIL3 (Homo sapiens;Homo sapiens, UniProt Q16649;Q16649 64-134;64-134, |).
T7 sequence 1: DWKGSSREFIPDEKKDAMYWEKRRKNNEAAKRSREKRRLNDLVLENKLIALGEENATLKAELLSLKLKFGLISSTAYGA
T7 sequence 2: T7 sequence 1

Assay [16] has as its target MAFB;FOSL1 (Homo sapiens;Homo sapiens, UniProt Q9Y5Q3;P15407 212-305;96-169, |).
In assay [17] the target is MAFB;ATF5 (Homo sapiens;Homo sapiens, UniProt Q9Y5Q3;Q9Y2D1 212-305;199-275, |).
Assay [18] addresses T8, ATF5;CREB3L1 (Homo sapiens;Homo sapiens, UniProt Q9Y2D1;Q96BA8 199-275;281-358, |).
T8 sequence 1: T1 sequence 1
T8 sequence 2: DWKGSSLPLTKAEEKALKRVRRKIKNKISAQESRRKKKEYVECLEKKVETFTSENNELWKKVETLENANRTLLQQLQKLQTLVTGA

Assay [19] concerns the target T9, ATF5;CREB3L3 (Homo sapiens;Homo sapiens, UniProt Q9Y2D1;Q68CJ9 199-275;234-311, |).
T9 sequence 1: T1 sequence 1
T9 sequence 2: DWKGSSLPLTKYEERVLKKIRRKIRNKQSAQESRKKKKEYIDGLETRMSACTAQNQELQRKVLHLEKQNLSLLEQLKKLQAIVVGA

Assay [20] concerns the target MAFG;MAFG (Homo sapiens;Homo sapiens, UniProt O15525;O15525 25-124;25-124, |).

Sequence of MAFB;FOSL1 (Q9Y5Q3 other isoform, or with tags, fused parts or gaps |, chain 1 of 2): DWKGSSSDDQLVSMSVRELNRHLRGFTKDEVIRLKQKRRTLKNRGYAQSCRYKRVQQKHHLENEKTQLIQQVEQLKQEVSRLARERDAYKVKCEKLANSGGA
Sequence of MAFB;FOSL1 (P15407 other isoform, or with tags, fused parts or gaps |, chain 2 of 2): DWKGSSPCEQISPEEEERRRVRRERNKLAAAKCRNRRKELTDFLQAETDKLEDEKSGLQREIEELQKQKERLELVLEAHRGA
Sequence of FOS;CREB3 (P01100 other isoform, or with tags, fused parts or gaps |, chain 1 of 2): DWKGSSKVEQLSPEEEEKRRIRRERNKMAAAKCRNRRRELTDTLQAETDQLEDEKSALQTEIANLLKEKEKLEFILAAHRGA
Sequence of FOS;CREB3 (O43889 other isoform, or with tags, fused parts or gaps |, chain 2 of 2): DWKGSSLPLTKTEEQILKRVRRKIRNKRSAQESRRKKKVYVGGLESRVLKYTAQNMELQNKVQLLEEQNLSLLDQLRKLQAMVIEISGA
Sequence of FOS;NFE2L1 (P01100 other isoform, or with tags, fused parts or gaps |, chain 1 of 2): as the sequence (P01100 other isoform, or with tags, fused parts or gaps |, chain 1 of 2) above
Sequence of FOS;NFE2L1 (Q14494 other isoform, or with tags, fused parts or gaps |, chain 2 of 2): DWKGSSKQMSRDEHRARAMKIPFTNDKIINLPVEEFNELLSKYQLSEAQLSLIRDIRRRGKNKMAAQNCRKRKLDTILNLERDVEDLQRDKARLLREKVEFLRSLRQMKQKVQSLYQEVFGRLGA
Sequence of FOS;BATF2 (P01100 other isoform, or with tags, fused parts or gaps |): as the sequence (P01100 other isoform, or with tags, fused parts or gaps |, chain 1 of 2) above
Sequence of ATF5;FOS (P01100 other isoform, or with tags, fused parts or gaps |): as the sequence (P01100 other isoform, or with tags, fused parts or gaps |, chain 1 of 2) above
Sequence of FOS;CREB3L3 (P01100 other isoform, or with tags, fused parts or gaps |, chain 1 of 2, one chain of several): as the sequence (P01100 other isoform, or with tags, fused parts or gaps |, chain 1 of 2) above
Sequence of FOS;MAFB (P01100 other isoform, or with tags, fused parts or gaps |, chain 1 of 2): as above
Sequence of FOS;MAFB (Q9Y5Q3 other isoform, or with tags, fused parts or gaps |, chain 2 of 2): as the sequence (Q9Y5Q3 other isoform, or with tags, fused parts or gaps |, chain 1 of 2) above

For ATGACGCAAT, the binding signal was 0.49 relative CSI intensity (max = 1) in [1]; 0.0613 relative CSI intensity (max = 1) in assay [2]; 0.00476 relative CSI intensity (max = 1) in [3]; 0.0275 relative CSI intensity (max = 1) in assay [4]; 0.00168 relative CSI intensity (max = 1) in assay [5]; 0.245 relative CSI intensity (max = 1) in assay [6]. The binding signal is 0.00597 relative CSI intensity (max = 1) in assay [7]; 0.00602 relative CSI intensity (max = 1) in [8]; 0.024 relative CSI intensity (max = 1) in [9]; 0.0275 relative CSI intensity (max = 1) in assay [10]; 0.0016 relative CSI intensity (max = 1) in [11]; 0.00814 relative CSI intensity (max = 1) in assay [12]. The binding signal in assay [13] is 0.00759 relative CSI intensity (max = 1); in [14], 0.245 relative CSI intensity (max = 1); in assay [15], 0.224 relative CSI intensity (max = 1); in [16], 0.00163 relative CSI intensity (max = 1); in [17], 0.00342 relative CSI intensity (max = 1).

As to ATGACGTCAT, the binding signal was 0.472 relative CSI intensity (max = 1) in assay [1]; 0.278 relative CSI intensity (max = 1) in [2]; 1 relative CSI intensity (max = 1) in [3]; 1 relative CSI intensity (max = 1) in [4]; 0.751 relative CSI intensity (max = 1) in assay [5]; 0.364 relative CSI intensity (max = 1) in assay [6]. Further, the binding signal was 1 relative CSI intensity (max = 1) in assay [7]; 0.864 relative CSI intensity (max = 1) in [8]; 1 relative CSI intensity (max = 1) in assay [9]; 1 relative CSI intensity (max = 1) in assay [18]; 0.86 relative CSI intensity (max = 1) in assay [10]; 1 relative CSI intensity (max = 1) in [19]. In addition, the binding signal is 0.112 relative CSI intensity (max = 1) in assay [11]; 0.0346 relative CSI intensity (max = 1) in [12]; 0.0138 relative CSI intensity (max = 1) in assay [13]; 0.205 relative CSI intensity (max = 1) in [14]; 0.344 relative CSI intensity (max = 1) in assay [15]; 0.0131 relative CSI intensity (max = 1) in assay [20]. In addition, the binding signal in [16] is 0.196 relative CSI intensity (max = 1); in [17], 0.148 relative CSI intensity (max = 1).

ATGACGGAAT: the binding signal in assay [1] is 0.00712 relative CSI intensity (max = 1); in assay [2] it was 0.00352 relative CSI intensity (max = 1); in assay [4], 0.0131 relative CSI intensity (max = 1); in [5], 0.00582 relative CSI intensity (max = 1); in assay [6] it was 0.047 relative CSI intensity (max = 1); in assay [7], 0.00218 relative CSI intensity (max = 1). Also, the binding signal in assay [9] was 0.0159 relative CSI intensity (max = 1); in assay [13] it was 0.00175 relative CSI intensity (max = 1); in assay [15] it was 0.00935 relative CSI intensity (max = 1); in [20], 0.00454 relative CSI intensity (max = 1).

Take CCTGACGTCA: the binding signal is 0.0128 relative CSI intensity (max = 1) in assay [2]; 0.00375 relative CSI intensity (max = 1) in assay [3]; 0.0122 relative CSI intensity (max = 1) in assay [4]; 0.073 relative CSI intensity (max = 1) in assay [6]; 0.0543 relative CSI intensity (max = 1) in assay [7]; 0.0188 relative CSI intensity (max = 1) in [8]. Further, the binding signal is 0.0125 relative CSI intensity (max = 1) in assay [9]; 0.00567 relative CSI intensity (max = 1) in assay [18]; 0.0163 relative CSI intensity (max = 1) in [10]; 0.00229 relative CSI intensity (max = 1) in assay [19]; 0.00227 relative CSI intensity (max = 1) in assay [12]; 0.00977 relative CSI intensity (max = 1) in assay [15]. Also, the binding signal in assay [16] is 0.0285 relative CSI intensity (max = 1); in assay [17], 0.0743 relative CSI intensity (max = 1).

In the case of ATGACGTAAT, the binding signal is 0.12 relative CSI intensity (max = 1) in assay [1]; 0.0637 relative CSI intensity (max = 1) in [2]; 0.0531 relative CSI intensity (max = 1) in assay [3]; 0.0238 relative CSI intensity (max = 1) in assay [5]; 0.189 relative CSI intensity (max = 1) in assay [6]; 0.0445 relative CSI intensity (max = 1) in assay [7]. Further, the binding signal in assay [8] is 0.0375 relative CSI intensity (max = 1); in assay [9], 0.00734 relative CSI intensity (max = 1); in [18], 0.00877 relative CSI intensity (max = 1); in assay [10], 0.174 relative CSI intensity (max = 1); in assay [19] it was 0.00383 relative CSI intensity (max = 1); in assay [11], 0.00452 relative CSI intensity (max = 1). Moreover, the binding signal in assay [12] is 0.00855 relative CSI intensity (max = 1); in [13], 0.0021 relative CSI intensity (max = 1); in assay [14], 0.728 relative CSI intensity (max = 1); in assay [15], 0.7 relative CSI intensity (max = 1); in assay [20], 0.0106 relative CSI intensity (max = 1); in assay [16] it was 0.00946 relative CSI intensity (max = 1). Besides, the binding signal in assay [17] is 0.0179 relative CSI intensity (max = 1).

ATGATGCAAT: the binding signal in [1] is 0.174 relative CSI intensity (max = 1); in assay [2], 0.0246 relative CSI intensity (max = 1); in [4], 0.00378 relative CSI intensity (max = 1); in assay [5] it was 0.00314 relative CSI intensity (max = 1); in assay [6], 0.402 relative CSI intensity (max = 1); in assay [7], 0.00145 relative CSI intensity (max = 1). The binding signal in [8] was 0.00475 relative CSI intensity (max = 1); in [18], 0.00221 relative CSI intensity (max = 1); in assay [10], 0.02 relative CSI intensity (max = 1); in [12], 0.0058 relative CSI intensity (max = 1); in [13] it was 0.00579 relative CSI intensity (max = 1); in assay [14], 0.0587 relative CSI intensity (max = 1). Further, the binding signal in assay [15] is 0.107 relative CSI intensity (max = 1); in assay [20], 0.00357 relative CSI intensity (max = 1); in assay [16], 0.00125 relative CSI intensity (max = 1); in [17] it was 0.00407 relative CSI intensity (max = 1).

These data come from publication PMC5349851, “Combinatorial bZIP dimers display complex DNA-binding specificity landscapes”.
